# Env fusion inh: HIV envelope-mediated fusion inhibition. HeLa-JRFL Env/CEM21 cell fusion, luciferase. inhibition, % at 12.3 µM. 360,000 tested, 1.1% active. AID 651610;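 active = mean replicate inhibition score of at least 50 and every replicate individually at or above 50; inconclusive = only one of the two criteria met; inactive = mean below 50 and not all replicates reaching 50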;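 also: 0% = plate neutral controls and 100% = maraviroc near 300 nM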
# NSD2 HMT inh: NSD2 (human) methyltransferase inhibition. AID 743445. NSD2 peptide methylation, AlphaScreen, 120 min. 310,000 tested, 0.54% active. inhibition, % at 12.5 µM; in the data active = inhibition above about 50%
# Target sequence (O96028 whole entry, looked up): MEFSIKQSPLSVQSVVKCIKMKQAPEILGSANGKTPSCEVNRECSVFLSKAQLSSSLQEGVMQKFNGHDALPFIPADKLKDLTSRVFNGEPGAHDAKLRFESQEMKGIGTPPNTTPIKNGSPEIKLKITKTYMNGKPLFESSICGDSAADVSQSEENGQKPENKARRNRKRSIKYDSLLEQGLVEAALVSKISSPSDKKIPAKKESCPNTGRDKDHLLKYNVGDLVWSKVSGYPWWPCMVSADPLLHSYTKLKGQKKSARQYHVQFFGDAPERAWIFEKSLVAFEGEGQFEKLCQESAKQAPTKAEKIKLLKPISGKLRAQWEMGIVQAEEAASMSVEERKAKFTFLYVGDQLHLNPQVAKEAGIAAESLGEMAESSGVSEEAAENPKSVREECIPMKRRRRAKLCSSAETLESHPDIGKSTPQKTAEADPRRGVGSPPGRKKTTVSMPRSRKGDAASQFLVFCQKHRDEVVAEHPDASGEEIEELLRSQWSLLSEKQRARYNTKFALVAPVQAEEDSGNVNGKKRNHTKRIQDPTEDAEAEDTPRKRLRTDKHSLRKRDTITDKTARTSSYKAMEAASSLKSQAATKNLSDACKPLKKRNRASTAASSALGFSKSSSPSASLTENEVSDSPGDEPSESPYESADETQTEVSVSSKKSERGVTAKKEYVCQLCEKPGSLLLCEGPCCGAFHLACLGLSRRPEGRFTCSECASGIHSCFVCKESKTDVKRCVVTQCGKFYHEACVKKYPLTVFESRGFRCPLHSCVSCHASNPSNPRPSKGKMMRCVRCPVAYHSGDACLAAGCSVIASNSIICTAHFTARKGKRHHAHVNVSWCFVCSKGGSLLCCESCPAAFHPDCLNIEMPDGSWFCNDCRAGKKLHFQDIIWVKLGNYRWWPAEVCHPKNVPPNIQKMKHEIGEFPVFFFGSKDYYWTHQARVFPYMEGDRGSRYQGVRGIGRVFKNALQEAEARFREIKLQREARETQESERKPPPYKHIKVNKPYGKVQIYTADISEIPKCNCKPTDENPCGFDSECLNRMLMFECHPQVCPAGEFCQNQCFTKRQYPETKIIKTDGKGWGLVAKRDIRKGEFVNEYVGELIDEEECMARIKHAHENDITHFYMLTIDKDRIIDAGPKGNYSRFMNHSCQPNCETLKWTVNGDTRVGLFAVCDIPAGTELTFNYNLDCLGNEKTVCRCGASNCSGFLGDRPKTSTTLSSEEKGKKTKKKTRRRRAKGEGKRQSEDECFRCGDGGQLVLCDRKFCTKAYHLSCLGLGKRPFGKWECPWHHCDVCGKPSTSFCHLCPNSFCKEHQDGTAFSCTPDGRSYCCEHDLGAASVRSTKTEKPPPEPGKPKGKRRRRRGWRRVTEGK
# PglD inh: PglD (C. jejuni) enzyme inhibition; purified PglD enzyme, DTNB colorimetric CoA detection; inhibition, % at 12.5 µM; 360,000 tested, 0.098% active; AID 602405; in the data active = inhibition above about 16%, passing the limit was not always enough; inconclusive = no clear call, values can overlap the other calls
# CFTR F508del cor: correctors of CFTR F508del function in bronchial epithelial cells. activity (quench increase), % at 7.58 µM. CFBE cells, YFP halide quenching; stimulated with forskolin plus potentiator P3; % fluorescence drop versus neutral controls. 350,000 tested, 0.36% active;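 active = mean added fluorescence quench of at least 8% versus neutral control, with both replicates also reaching 8%; inconclusive = only one of the mean or replicate conditions met; inactive = mean below 8% and not both replicates reaching 8%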;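 also: cells transiently co-express mutant CFTR-F508del with the halide-sensitive YFP; corrector assay measuring rescue of mutant channel to the surface after 24 h compound exposure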
# ALR H2O2 inh: inhibitors of human sulfhydryl oxidase ALR; P55789; purified ALR, DTT oxidation, H2O2 HRP-luminol luminescence; inhibition, % (no concentration beside the values); 290,000 tested, 3.8% active; AID 485317;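 active = mean replicate inhibition above about 79%, with every replicate also reaching it, limit read from the data; inconclusive = only one of the two criteria met; inactive = mean below limit and not every replicate reaching it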
# CASP6 VEID inh: caspase-6 (human) enzyme inhibition | P55212 | purified caspase-6, Z-VEID-R110 cleavage fluorescence | inhibition, % at 12.5 µM | 350,000 tested, 0.53% active;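 active = mean inhibition across replicates at least about 35%, with every replicate also reaching that limit, limit read from the data; inconclusive = only one of the two criteria met; inactive = neither criterion met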;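 also: 0% = median of neutral control wells and 100% = no fluorescence left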
# * hit, by the source's call; ? = inconclusive; / = not tested or not shown; [ ] = remark or other dose. Compounds with a hit are over-represented: about 4.1% of the library has one in this group of screens.
SMILES,Env fusion inh,NSD2 HMT inh,PglD inh,CFTR F508del cor,ALR H2O2 inh,CASP6 VEID inh
COc1ccc(S(=O)(=O)Nc2ccc3c(c2)C(=O)N([C@@H](C)CO)C[C@H](C)[C@H](CN(C)C(=O)NC(C)C)OCCCC[C@@H](C)O3)cc1,67.5*[16.7 µM],/,-4.1,-2.5,/,-1.3
Cc1nc(NS(=O)(=O)c2ccccc2)sc1NC(=O)Nc1ccccc1,0.3,1.9,/,-1.5,98.6*,1.0
COc1cccc(S(=O)(=O)N[C@@H]2CC[C@H](CCN)O[C@H]2CO)c1,65.6*[16.7 µM],/,-0.3,4.5,/,2.5
O=C(CSc1nnc(-c2ccco2)o1)c1ccccc1,-34.5,4.2,3.3,/,99.1*,/
CCOc1ccc(NC2=CC(=O)C(=O)c3ccccc32)cc1,-8.9,18.1,/,0.0,/,0.9
CN(C)c1ccc(NC(=O)CN2CCN(S(=O)(=O)c3cc(Cl)ccc3Cl)CC2)cc1,/,5.9,-4.1,/,98.8*,/
CCN(CCCNC(=O)C1CCN(S(=O)(=O)CC)CC1)c1cccc(C)c1,/,4.0,1.8,1.2,99.1*,-0.4
COC(=O)C1SCC2C(=O)N(Cc3cccc(C)c3)CC(=O)N21 (stereo unspecified),-5.3,-2.3,-27.3,-2.2,-8.0,-2.8
Oc1c(N=Nc2nn[nH]n2)ccc2ccccc12,1.7,/,/,0.2,/,93.8*
CNC[C@H]1Oc2cc(C#CC3(O)CCCC3)ccc2S(=O)(=O)N([C@@H](C)CO)C[C@@H]1C,/,/,2.1,-0.1,/,1.9
COc1cccc(-c2ccc([C@@H]3[C@H](CO)N4CCCCN(C(=O)NC(C)C)C[C@@H]34)cc2)c1,/,/,-7.9,-2.2,/,/
Cc1occc1C(=O)NNC1=CC(=O)CC(C)(C)C1,-92.9,-2.5,2.5,/,89.2*,/
CCOc1ccc(Nc2ccnc3cc(Cl)ccc23)cc1,19.6,/,-2.2,-1.9,-2.6,1.7
O=C(NCCCn1ccnc1)C(=O)NCC(c1ccco1)N1CCN(c2ccc(F)cc2)CC1 (stereo unspecified),-8.1,/,/,-1.0,98.2*,-26.0
CC(NC(=O)CN(C)CC(=O)Nc1ccc(Cl)c(C(F)(F)F)c1)c1ccccc1 (stereo unspecified),102.6*,-17.5,-2.1,2.1,3.1,-0.5
C[C@H]1CCCCO[C@@H](CN(C)Cc2ccc(C(=O)O)cc2)[C@@H](C)CN([C@@H](C)CO)C(=O)c2cc(NC(=O)Nc3ccc(C(F)(F)F)cc3)ccc2O1,5.1[16.7 µM],/,-1.1,2.0,/,1.2
CC(C)C(=O)n1nc(-c2cccnc2)nc1NCc1cccs1,-26.1,/,-0.4,1.4,97.1*,0.0
COc1cc(/C=N/N2CCN(c3ccccc3OC)CC2)ccc1O,-11.8,5.8,/,/,98.9*,/
O=C1c2c(O)cc(O)cc2O[C@H](c2ccc(O)c(O)c2)[C@@H]1O,/,/,/,/,98.7*,/
Cc1ccc(C2C(C(=O)c3ccco3)=C(O)C(=O)N2c2ncccn2)cc1 (stereo unspecified),8.7,0.9,0.2,-0.5,13.9,-2.7
Cc1cccc2nc(CSCc3ccco3)cn12,/,0.0,7.7,/,98.0*,/
O=C(c1ccncc1)N1CC2(C1)[C@H](c1ccccc1)[C@H](CO)N2Cc1ccccn1,/,/,/,1.6,/,-0.6
CO[C@@H]1CN(C)C(=O)c2ccc(NC(=O)c3cc(C)on3)cc2OC[C@H](C)N(C(C)=O)C[C@@H]1C,5.1[16.7 µM],/,-0.5,-0.7,/,-0.6
C[C@@H]1CN([C@H](C)CO)C(=O)c2cc(NS(=O)(=O)c3ccccc3)ccc2O[C@@H](C)CCCCO[C@@H]1CN(C)C(=O)c1ccccc1,-4.9[16.7 µM],/,3.9,1.9,/,7.1
O=C1[C@H]2[C@@H](c3ccc(F)cc3)N3C(=O)N(c4cccc(Cl)c4)C(=O)[C@@]3(Cc3ccccc3)[C@H]2C(=O)N1C1CCCCC1,14.4,/,3.0,-1.0,-1.2,-0.2
SMILES,Env fusion inh,NSD2 HMT inh,PglD inh,CFTR F508del cor,ALR H2O2 inh,CASP6 VEID inh
CCCCCn1c(SCC(=O)CC(=O)OCC)nc2cc(C(=O)N3CCC(C(N)=O)CC3)ccc2c1=O,6.9,3.7,/,-1.4,91.2*,2.6
O=S(=O)(c1ccccc1)N1CCCCN2[C@@H](CO)[C@@H](c3ccc(-c4ccccc4F)cc3)[C@@H]2C1,/,/,-1.9,-1.4,/,-4.9
O=C(N/N=C/c1ccccc1)C(=O)N/N=C/c1ccccc1,3.4,-0.1,10.2,2.4,-2.3,-1.1
Cc1cccc(-n2c(N)cc(=O)nc2SCC(=O)Nc2ccccc2)c1,/,-5.8,/,/,98.0*,/
Cc1cccc2cc(/C=N/NC(=O)c3ccccc3O)c(Cl)nc12,-5.8,0.3,/,/,2.1,2.7
CCOC(=O)c1ccc2[nH]c3c(c2c1)CCCCC3=O,/,-0.2,-0.3,0.4,-1.8,0.4
C=CCNc1nc(N)c(C(=O)Nc2cc(C)on2)s1,/,32.8,-7.3,/,10.8,/
CCCNC(=O)N1CC2(C1)CN(C(=O)CCC)[C@@H](CO)c1[nH]c3cc(OC)ccc3c12,/,/,/,1.6,/,/
O=C1C=C(O)c2c(O)cc(O)c(O)c2C1=O,/,/,2.3,-1.1,97.9*,70.7*
O=C(CN1CCN(c2ccc(F)cc2)CC1)Nc1cccnc1Cl,9.0,-1.3,/,-0.5,59.7,-1.2
C[C@@H]1CN([C@H](C)CO)C(=O)c2cc(NC(=O)Cc3cn(C)c4ccccc34)ccc2O[C@@H]1CN(C)S(=O)(=O)c1ccc(F)cc1,-17.1[16.7 µM],/,1.0,2.7,/,3.1
O=C(CCc1nc2sc3c(c2c(=O)[nH]1)CCCC3)NCCc1ccccc1,0.4,1.8,3.1,-0.4,9.8,2.2
O=S(=O)(Nc1nc(-c2sccc2Cl)cs1)c1cc(Cl)ccc1Cl,/,/,6.2,/,97.6*,/
Nc1nc2c(nc(SCc3ccccc3Br)n2C2OC(CO)C(O)C2O)c(=O)[nH]1 (stereo unspecified),-1.1,-1.2,5.1,-1.8,86.4*,-0.1
Cc1cccc(-n2cc(-c3ccccc3)[nH]c2=S)c1,-29.4,18.4,5.0,1.9,77.0*,1.6
CN(C)C(=O)[C@@H]1[C@@H](CO)[C@@H]2Cn3c(cccc3=O)[C@@H]2N1CC1CCCC1,/,/,-1.3,-0.2,/,/
O=[N+]([O-])c1ccc(Cl)c(/C=N/n2c(C3CCCCC3)n[nH]c2=S)c1,4.9,-0.4,-5.2,/,98.6*,/
C[C@@H]1CN([C@H](C)CO)S(=O)(=O)c2ccc(-c3ccc(F)cc3)cc2O[C@H]1CN(C)C,-5.2[16.7 µM],/,4.2,-2.1,/,-0.6
Cc1ccc2c(c1)c1c(n2CC(O)CN2CCCCC2C)CCCC1 (stereo unspecified),-57.5,13.0,3.7,0.7,95.3*,-3.2
CCCNC(=O)Nc1ccc2c(c1)C(=O)N(C)C[C@H](OC)[C@H](C)CN(CCC(F)(F)F)[C@H](C)CO2,/,/,/,-0.1,/,/
CCN(C[C@H]1N[C@@](CC)(C(=O)OC)[C@H]2C(=O)N(Cc3ccccc3)C(=O)[C@@H]12)C(=O)Nc1ccc(C)cc1,55.9*,/,1.8,5.7,/,-4.8
COc1ccc(NC(=O)CSc2nnc(Cc3ccccc3)c(=O)n2N)c(OC)c1,-15.5,1.2,/,4.7,0.0,4.9
CN1C(=O)c2cc(NC(=O)Nc3ccc(Cl)cc3)ccc2OC[C@H]2O[C@H](CC(=O)O)CC[C@@H]21,-16.9[16.7 µM],/,-1.8,1.2,/,-0.9
Cc1noc(C)c1S(=O)(=O)N(C)C[C@@H]1Oc2ccc(NC(=O)CCN3CCOCC3)cc2CC(=O)N([C@@H](C)CO)C[C@H]1C,/,/,/,-3.5,/,0.3
COc1ccc(NC2c3ccccc3C(=O)N2Cc2ccco2)cc1OC (stereo unspecified),/,/,-3.4,-1.2,99.6*,2.3
C/C(=N\NC(=O)c1cc(O)cc(O)c1)c1ccc(NC(=O)Cc2ccccc2)cc1,/,/,-2.2,-0.9,14.4,71.3*
O=c1c2ccccc2cnn1Cc1n[nH]c(=S)n1-c1ccccc1Cl,-17.9,-2.7,/,/,83.9*,-1.7
COc1cccc(C(=O)Nc2ccc3c(c2)C(=O)N(C)C[C@H](OC)[C@H](C)CN(CCc2ccccc2)[C@@H](C)CO3)c1,31.0[16.7 µM],/,1.7,2.4,/,/
